Measurements as given in PubChem BioAssay (NCATS).
Values joined by “and” are separate entries in the source; they are usually repeats but may differ in a detail not shown here. Equal entries are not always repeated. Results filed as inconclusive are left out. Active and inactive are the calls of the source. Unless noted, the call rests on the fitted dose curve; in most records, active means well fitted curve in the direction sought with a large enough effect; inconclusive means small, poorly fitted or top-dose-only effect, or another doubt; inactive means no such curve, though single readings can be large; an effect the other way counts as inactive or inconclusive.

Columns and labels:
[1] = target: Tyrosine-protein phosphatase non-receptor type substrate 1 (Homo sapiens) + Leukocyte surface antigen CD47 (Homo sapiens) (UniProt P78324+Q08722); assay: CD47-SIRPalpha protein protein interaction - Alpha assay qHTS validation (AID 1347059);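 further: bead proximity luminescence from CD47 binding SIRPalpha after compound preincubation with SIRPalpha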
Sequence of Tyrosine-protein phosphatase non-receptor type substrate 1 (Homo sapiens) + Leukocyte surface antigen CD47 (Homo sapiens) (P78324 whole entry, looked up): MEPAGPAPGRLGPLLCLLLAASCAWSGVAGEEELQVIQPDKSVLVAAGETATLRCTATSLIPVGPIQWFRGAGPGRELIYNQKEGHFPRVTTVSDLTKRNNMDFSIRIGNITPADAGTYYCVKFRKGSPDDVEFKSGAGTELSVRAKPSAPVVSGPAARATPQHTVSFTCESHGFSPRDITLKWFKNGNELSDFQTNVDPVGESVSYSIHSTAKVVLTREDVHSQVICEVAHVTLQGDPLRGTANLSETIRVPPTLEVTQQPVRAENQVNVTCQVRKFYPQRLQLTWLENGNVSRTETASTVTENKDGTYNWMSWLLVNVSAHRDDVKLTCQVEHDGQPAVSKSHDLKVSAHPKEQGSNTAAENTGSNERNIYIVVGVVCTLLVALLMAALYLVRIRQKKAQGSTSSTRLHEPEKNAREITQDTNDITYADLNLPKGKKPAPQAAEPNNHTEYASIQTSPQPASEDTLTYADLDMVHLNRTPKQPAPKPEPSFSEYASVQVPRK
Sequence of Tyrosine-protein phosphatase non-receptor type substrate 1 (Homo sapiens) + Leukocyte surface antigen CD47 (Homo sapiens) (Q08722 whole entry, looked up): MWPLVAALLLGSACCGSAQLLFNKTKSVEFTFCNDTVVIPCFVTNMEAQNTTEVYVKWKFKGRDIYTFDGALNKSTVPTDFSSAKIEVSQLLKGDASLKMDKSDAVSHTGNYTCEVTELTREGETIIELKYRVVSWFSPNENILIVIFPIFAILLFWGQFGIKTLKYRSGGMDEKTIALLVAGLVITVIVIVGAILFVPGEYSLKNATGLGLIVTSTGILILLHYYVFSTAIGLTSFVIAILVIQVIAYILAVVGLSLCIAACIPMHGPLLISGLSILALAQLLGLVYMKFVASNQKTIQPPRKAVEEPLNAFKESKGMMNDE
Procedure, shortened: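 Binding is measured by AlphaScreen proximity: Ni-NTA acceptor beads capture His-CD47, streptavidin donor beads capture biotin-SIRPalpha. Each of three additions (SIRPalpha with compound, CD47, beads) incubates 30 min at room temperature protected from light.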

[2] = target: Parathyroid hormone/parathyroid hormone-related peptide receptor (Homo sapiens) (UniProt Q03431); assay: qHTS for PTHR1 Agonists: Optimization Screen against the NCGC LOPAC library (AID 1347079);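 further: GloSensor cAMP luminescence in HEK-293 GP2 cells expressing human PTHR1 with IBMX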
Sequence of Parathyroid hormone/parathyroid hormone-related peptide receptor (Homo sapiens) (Q03431 whole entry, looked up): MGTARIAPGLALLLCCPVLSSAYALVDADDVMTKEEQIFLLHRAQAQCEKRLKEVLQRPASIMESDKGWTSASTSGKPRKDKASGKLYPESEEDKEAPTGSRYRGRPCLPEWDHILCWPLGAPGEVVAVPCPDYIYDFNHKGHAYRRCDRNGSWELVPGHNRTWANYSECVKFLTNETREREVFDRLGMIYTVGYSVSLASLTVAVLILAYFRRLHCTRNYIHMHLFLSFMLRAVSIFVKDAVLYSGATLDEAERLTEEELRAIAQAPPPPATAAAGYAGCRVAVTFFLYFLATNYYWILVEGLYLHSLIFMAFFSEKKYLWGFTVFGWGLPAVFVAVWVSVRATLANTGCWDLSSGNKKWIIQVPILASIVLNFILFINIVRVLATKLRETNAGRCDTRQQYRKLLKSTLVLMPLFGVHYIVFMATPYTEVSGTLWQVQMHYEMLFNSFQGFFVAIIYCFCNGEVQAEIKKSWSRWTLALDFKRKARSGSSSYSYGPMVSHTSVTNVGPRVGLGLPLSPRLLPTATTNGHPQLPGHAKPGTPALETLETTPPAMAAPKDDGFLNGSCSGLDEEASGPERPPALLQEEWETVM
Procedure, shortened: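 Agonist readout: GloSensor cAMP luminescence, read after 15 min at room temperature. HEK-293-derived GP2 line carries PTHR1; compounds tested as a titration for 1 hr at 37C in presence of IBMX. M-PTH (1-15) served as control.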

[3] = qHTS for Inhibitors of the Functional Ribonucleoprotein Complex (vRNP) of Lassa (LASV) Arenavirus: LASV Primary Screen - GLuc reporter signal (AID 1347082; calls by dose curve; tested in HEK293 reporter line; further: series mostly up to about 57 µM; nearly all actives have a fitted effect of over 60% in size)
[4] = qHTS for Inhibitors of the Functional Ribonucleoprotein Complex (vRNP) of Lassa (LASV) Arenavirus: Viability assay - alamar blue signal for LASV Primary Screen (AID 1347083; calls by dose curve; tested in HEK293 reporter line; further: series mostly up to about 57 µM; nearly all actives have a fitted effect of over 80% in size)
[5] = qHTS for Inhibitors of the Functional Ribonucleoprotein Complex (vRNP) of Lymphocytic Choriomeningitis Arenaviruses (LCMV): Viability assay - alamar blue signal for LCMV Primary Screen (AID 1347085; calls by dose curve; tested in HEK293 reporter line; further: series mostly up to about 57 µM; nearly all actives have a fitted effect of over 80% in size)
[6] = target: Nucleoprotein (Lymphocytic choriomeningitis virus (strain Armstrong)) (UniProt P09992); assay: qHTS for Inhibitors of the Functional Ribonucleoprotein Complex (vRNP) of Lymphocytic Choriomeningitis Arenaviruses (LCMV): LCMV Primary Screen - GLuc reporter signal (AID 1347086; calls by dose curve; further: series mostly up to about 57 µM; nearly all actives have a fitted effect of over 70% in size)
Sequence of Nucleoprotein (Lymphocytic choriomeningitis virus (strain Armstrong)) (P09992 whole entry, looked up): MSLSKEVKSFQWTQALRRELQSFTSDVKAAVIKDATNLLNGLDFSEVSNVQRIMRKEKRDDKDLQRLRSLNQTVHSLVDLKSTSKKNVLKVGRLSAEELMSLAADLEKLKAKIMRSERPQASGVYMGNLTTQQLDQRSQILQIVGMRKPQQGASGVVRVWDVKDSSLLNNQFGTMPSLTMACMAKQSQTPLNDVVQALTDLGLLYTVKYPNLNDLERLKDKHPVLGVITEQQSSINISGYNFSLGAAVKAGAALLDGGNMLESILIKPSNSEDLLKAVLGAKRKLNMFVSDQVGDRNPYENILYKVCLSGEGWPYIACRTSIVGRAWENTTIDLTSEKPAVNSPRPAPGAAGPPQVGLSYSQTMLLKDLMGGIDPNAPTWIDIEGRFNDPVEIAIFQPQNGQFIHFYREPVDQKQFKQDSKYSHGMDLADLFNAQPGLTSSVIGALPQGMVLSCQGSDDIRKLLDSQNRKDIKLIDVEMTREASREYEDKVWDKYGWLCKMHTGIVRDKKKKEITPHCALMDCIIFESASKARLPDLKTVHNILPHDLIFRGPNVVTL

[7] = qHTS of pediatric cancer cell lines to identify multiple opportunities for drug repurposing: Primary screen for TC32 cells (AID 1347089); further: nearly all actives have a fitted effect of over 60% in size
Procedure, shortened: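 Luminescent ATP read-out (CellTiter-Glo) of metabolically active TC32 cells after 48 h exposure. Concentration-response curves came from 11-point (MIPE, 0.78 nM–46 µM) or 8-point (NPC, 0.59 nM–46 µM) primary titrations; follow-up used 11 points.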

[8] = qHTS of pediatric cancer cell lines to identify multiple opportunities for drug repurposing: Primary screen for DAOY cells (AID 1347090); further: series mostly up to about 46 µM; nearly all actives have a fitted effect of over 55% in size
Procedure, shortened: (§1)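 Cell viability, CellTiter-Glo luminescence; 500-1,000 cells/well, 8- or 11-point titration, 48 h compound exposure at 37 degrees C, 5% CO2. Controls: DMSO neutral, bortezomib 2.3 µM final as positive.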

[9] = qHTS of pediatric cancer cell lines to identify multiple opportunities for drug repurposing: Primary screen for A673 cells (AID 1347092); further: nearly all actives have a fitted effect of over 45% in size
Procedure, shortened: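 Cell viability of A673 measured by CellTiter-Glo ATP luminescence after 48 hours compound exposure. Dilution series spanned 0.78 nM to 46 µM (MIPE, 11-point) or 0.59 nM to 46 µM (NPC, 8-point); bortezomib 2.3 uM positive control.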

[10] = qHTS of pediatric cancer cell lines to identify multiple opportunities for drug repurposing: Primary screen for SK-N-MC cells (AID 1347093); further: potency means the concentration at half of the fitted maximal effect
Procedure, shortened: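 Metabolically active cells were quantified by ATP-dependent luminescence (CellTiter-Glo, 15 min at room temperature) following 48 h treatment. Cells had been plated at 500-1,000 per well and settled for 5 h beforehand.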

[11] = qHTS of pediatric cancer cell lines to identify multiple opportunities for drug repurposing: Primary screen for BT-37 cells (AID 1347094); further: series mostly up to about 57 µM
Procedure, shortened: (§2)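 Primary screen of approved and investigational compounds on cells in growth media at 37 degrees C, 5% CO2. MIPE set at 11-point and NPC set at 8-point dilutions; viability scored by ATP-based luminescence at 48 hours.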

[12] = qHTS of pediatric cancer cell lines to identify multiple opportunities for drug repurposing: Primary screen for NB-EBc1 cells (AID 1347095)
Procedure, shortened: as §2

[13] = qHTS of pediatric cancer cell lines to identify multiple opportunities for drug repurposing: Primary screen for U-2 OS cells (AID 1347096); further: nearly all actives have a fitted effect of over 50% in size
Procedure, shortened: (§3)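 Cells (500-1,000/well) rested 5 h, then received compounds for 48 h; metabolically active cells were measured by CellTiter-Glo luminescence. Final concentrations spanned up to 46 µM (MIPE, 11-point) or 0.59 nM-46 µM (NPC, 8-point) in primary screens, 11-point in follow-ups.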

[14] = qHTS of pediatric cancer cell lines to identify multiple opportunities for drug repurposing: Primary screen for Saos-2 cells (AID 1347097); further: nearly all actives have a fitted effect of over 40% in size
Procedure, shortened: as §2

[15] = qHTS of pediatric cancer cell lines to identify multiple opportunities for drug repurposing: Primary screen for SK-N-SH cells (AID 1347098); further: nearly all actives have a fitted effect of over 65% in size
Procedure, shortened: as §3

[16] = qHTS of pediatric cancer cell lines to identify multiple opportunities for drug repurposing: Primary screen for NB1643 cells (AID 1347099); further: nearly all actives have a fitted effect of over 50% in size
Procedure, shortened: as §2

[17] = qHTS of pediatric cancer cell lines to identify multiple opportunities for drug repurposing: Primary screen for LAN-5 cells (AID 1347100)
Procedure, shortened: as §3

[18] = qHTS of pediatric cancer cell lines to identify multiple opportunities for drug repurposing: Primary screen for BT-12 cells (AID 1347101); further: nearly all actives have a fitted effect of over 25% in size
Procedure, shortened: as §3

[19] = qHTS of pediatric cancer cell lines to identify multiple opportunities for drug repurposing: Primary screen for Rh18 cells (AID 1347102); further: nearly all actives have a fitted effect of over 65% in size
Procedure, shortened: as §3

[20] = qHTS of pediatric cancer cell lines to identify multiple opportunities for drug repurposing: Primary screen for SJ-GBM2 cells (AID 1347091)
Procedure, shortened: as §1

Measured: Potency

CC(NC(C)(C)C)C(=O)c1cccc(Cl)c1 (stereo not drawn)
active: [10] 1.1 nM and 29.6 µM
inactive: [1] | [2] | [3] | [4] | [5] | [6] | [7] | [8] | [9] | [11] | [12] | [13] | [14] | [15] | [16] | [17] | [18] | [19]

O=P1(N(CCCl)CCCl)NCCCO1 (stereo not drawn)
inactive: [1] | [2] | [3] | [4] | [5] | [6] | [7] | [8] | [20] | [9] | [10] | [11] | [12] | [13] | [14] | [15] | [16] | [17] | [18] | [19]

CC(C)(C)NCC(O)c1ccccc1Cl (stereo not drawn)
inactive: [1] | [2] | [3] | [4] | [5] | [6] | [7] | [8] | [9] | [10] | [11] | [12] | [13] | [14] | [16] | [17] | [18] | [19]

CC(C)(S)[C@@H](N)C(=O)O
inactive: [3] | [4] | [5]

CC(C)c1cccc(C(C)C)c1O
inactive: [1] | [2] | [3] | [4] | [5] | [6] | [7] | [8] | [20] | [9] | [10] | [11] | [12] | [13] | [14] | [16] | [17] | [19]

Cc1nc2ccc(CN(C)c3ccc(C(=O)N[C@@H](CCC(=O)O)C(=O)O)s3)cc2c(=O)[nH]1
inactive: [3]

CN1CC(=O)NC1=N
inactive: [3] | [4] | [5] | [6]
